These results are taken from PubChem BioAssay (NCI).

This is part of a sample that, as a whole, favours compounds with a hit. Of some 83,000 tested, about 20% had one in any assay.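 Percent growth is the endpoint: 0 to 100 indicates growth inhibition (40 means 60% inhibition), 0 means no net growth, and negative values indicate cell death.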 Unmarked numbers belong to inactive results. The source made the active and inactive calls. Rule for the calls: active = growth percent below 10; inactive = the rest.

Test in all cases: NCI-60 one-dose screen, 48 h (100 = growth as untreated, 0 = no growth, -100 = all killed)
Experiment [1] concerns HCT-15 colon. To be noted: 10 µM unless noted.
In experiment [2] the test system is HT29 colon. To be noted: 10 µM unless noted.
Experiment [3] concerns SNB-75 CNS. To be noted: 10 µM unless noted.
Experiment [4] has as its system SNB-19 CNS. To be noted: 10 µM unless noted.
Experiment [5] concerns U251 CNS. To be noted: 10 µM unless noted.
Experiment [6] concerns PC-3 prostate. To be noted: 10 µM unless noted.
Experiment [7] concerns SK-MEL-5 melanoma. To be noted: 10 µM unless noted.
Experiment [8] deals with UACC-62 melanoma. The note with it: 10 µM unless noted.
Experiment [9] has as its system LOX IMVI melanoma. The note with it: 10 µM unless noted.
For experiment [10], the system named is SK-MEL-28 melanoma. To be noted: 10 µM unless noted.
Experiment [11] relates to SK-MEL-2 melanoma. The note with it: 10 µM unless noted.
For experiment [12], the system named is EKVX NSCLC. The note with it: 10 µM.
Experiment [13] deals with SN12C renal. To be noted: 10 µM unless noted.
For experiment [14], the system named is UO-31 renal. To be noted: 10 µM unless noted.
The subject of experiment [15] is TK-10 renal. The note with it: 10 µM unless noted.
In experiment [16] the test system is ACHN renal. The note with it: 10 µM unless noted.
The subject of experiment [17] is CAKI-1 renal. The note with it: 10 µM unless noted.
The subject of experiment [18] is A498 renal. To be noted: 10 µM unless noted.
The test system of experiment [19] is CCRF-CEM leukemia. The note with it: 10 µM.
Experiment [20] has as its system MOLT-4 leukemia. To be noted: 10 µM unless noted.

Regarding `CN1CCN(Cc2ccc(NC(=O)c3cncc(C#Cc4c(N)ncc5ccc(F)cc45)c3)cc2C(F)(F)F)CC1`, the growth is 25.9% in [1]; -60.1% (active) in experiment [2]; 15.5% in experiment [3]; 74.3% in [4]; 43.3% in experiment [5]; 43.7% in [6]. In addition, the growth is -93.1% (active) in experiment [7]; 22.8% in experiment [8]; -8.63% (active) in experiment [9]; -84.9% (active) in experiment [10]; -33% (active) in experiment [11]; 50.7% in [12]. For the same compound, the growth in experiment [13] is 36.4%; in [14], -78.9% (active); in [15], 11.5%; in experiment [16] it was -93.6% (active); in [17], 25.2%; in [18], 15%. For the same compound, the growth in experiment [19] was 0.436% (active); in [20] it was 9.77% (active).
As for `CC1(C)CC(=O)C2=C(C1)Oc1nc(N)c(C#N)c(N)c1C2c1ccc(F)cc1` (stereo not given), the growth in experiment [1] was 123%; in [2] it was 99.6%; in [3], 101%; in experiment [4], 113%; in [5] it was 107%; in experiment [6], 113%. The growth in experiment [7] was 91.6%; in experiment [8] it was 85.6%; in experiment [9], 96.6%; in experiment [10], 110%; in experiment [11] it was 107%; in experiment [12], 97.4%. Moreover, the growth in experiment [13] was 107%; in [14], 181%; in experiment [15], 72.8%; in [16] it was 107%; in experiment [17], 92.3%; in [18] it was 102%. In addition, the growth in experiment [19] was 118%; in experiment [20] it was 74.4%.
With `CCC(CCCN1C(=O)c2ccccc2C1=O)Nc1cc(OC)cc2c(C)ccnc12` (stereo not given), the growth in [1] was 91.5%; in experiment [2], 100%; in experiment [3], 92.2%; in [4], 102%; in [5], 90.7%; in [6], 89.1%. Also, the growth in experiment [7] is 85.3%; in experiment [8], 69.5%; in experiment [9] it was 95.8%; in [10], 101%; in experiment [11] it was 87%; in [12], 84.5%. The growth is 97.8% in experiment [13]; 115% in [14]; 120% in [15]; 100% in [16]; 75.7% in [17]; 60% in experiment [18]. The growth in experiment [19] is 105%; in experiment [20] it was 66.3%.
On to `CCCCCCCCCCCCc1ccc([N+](CC)(CC)CC)cc1`, for which the growth in [1] was 96%; in experiment [2], 39.3%; in experiment [3], 33.5%; in experiment [4], 31.7%; in [5] it was 29.6%; in experiment [6], 25.1%. For the same compound, the growth in experiment [7] is -75.5% (active); in [8], 11.1%; in [9], 32.9%; in experiment [10] it was 28.9%; in experiment [11], 42.7%; in [12] it was 41%. The growth in experiment [13] was 33.5%; in [14], 78.7%; in [15], 67.1%; in experiment [16] it was 85%; in experiment [17], 88.7%; in [18], 60%. In addition, the results for the growth in experiment [19] and in experiment [20] were 33% and 51.9%, respectively.
`CCCC(=O)NNc1[nH]c(-c2cc(OC)c(OC)c(OC)c2)cc1C(=O)OCC`: the growth in experiment [1] is 116%; in [2], 114%; in experiment [3] it was 114%; in experiment [4], 110%; in experiment [5] it was 103%; in experiment [6], 111%. Also, the growth in experiment [7] was 112%; in [8] it was 102%; in [9] it was 105%; in experiment [10] it was 122%; in experiment [11], 103%; in experiment [12], 103%. In addition, the growth was 108% in experiment [13]; 88.7% in [14]; 74.1% in experiment [15]; 81% in [16]; 73.1% in experiment [17]; 120% in [18]. Besides, the values for the growth in experiment [19] and in experiment [20] were 9.44% (active) and 1.13% (active), respectively.
As for `CC(=O)Nc1nc(C)c(C(=O)N/N=C/c2cccs2)s1`, the growth is 101% in [1]; 95% in experiment [2]; 72% in experiment [3]; 96.8% in [4]; 98.6% in [5]; 101% in [6]. For the same compound, the growth was 97.7% in experiment [7]; 80.1% in experiment [8]; 93.2% in experiment [9]; 95.5% in experiment [10]; 19.3% in experiment [11]; 107% in experiment [12]. Besides, the growth in [13] is 92.6%; in [14] it was 79.8%; in experiment [15] it was 144%; in [16], 95.9%; in experiment [17], 111%; in experiment [18], 92.4%. The growth in experiment [19] was 84.6%; in experiment [20], 84.1%.
On to `O=C1/C(=N\c2cc(=O)[nH]n2S(=O)(=O)c2ccccc2)Nc2ccccc21`, for which the growth was 100% in [1]; 109% in [2]; 81.2% in experiment [3]; 99.8% in experiment [4]; 105% in experiment [5]; 87% in experiment [6]. The growth is 98.6% in experiment [7]; 97.6% in experiment [8]; 92.4% in experiment [9]; 116% in experiment [10]; 102% in [11]; 101% in experiment [12]. Further, the growth is 98.2% in experiment [13]; 70.8% in experiment [14]; 123% in experiment [15]; 94.7% in experiment [16]; 84.8% in [17]; 98.2% in experiment [18]. In addition, the growth in [19] was 98.4%; in [20] it was 102%.
Take `CSC1=Nc2c(c(C)c(-c3ccccc3)n2CCCCl)C2=NC(=O)CN12`: the growth in experiment [1] is 64.9%; in experiment [2], 23.5%; in [3], 21.2%; in [4] it was 81.2%; in experiment [5], 51.6%; in experiment [6] it was 68.9%. Further, the growth in experiment [7] is 50.7%; in [8], 36.7%; in [9] it was 49.8%; in experiment [10], 55.9%; in experiment [11], 75.4%; in experiment [12], 54.2%. In addition, the growth in experiment [13] is 86.3%; in experiment [14], 57.2%; in experiment [15], 105%; in experiment [16], 88.3%; in experiment [17], 57.7%; in experiment [18] it was 46.9%. Further, the growth was 51.9% in experiment [19] and 50.6% in experiment [20].
